Test results as given in PubChem BioAssay AID1851 (National Center for Advancing Translational Sciences (NCATS), 2009).
The whole screen tested about 16,000 compounds, of which about 5,800 (36%) were called active. About 23% were inconclusive and are not listed. Calls come from the whole dose curve; as a rule, active = well fitted curve in the direction sought with a large enough effect; inconclusive = small, poorly fitted or top-dose-only effect, or effect the other way; inactive = no such curve, though single readings can be large or run the other way. This is one part of the list.

Target: Cytochrome P450 2C19 (Homo sapiens) (UniProt P33261)
Sequence (P33261 whole entry, looked up): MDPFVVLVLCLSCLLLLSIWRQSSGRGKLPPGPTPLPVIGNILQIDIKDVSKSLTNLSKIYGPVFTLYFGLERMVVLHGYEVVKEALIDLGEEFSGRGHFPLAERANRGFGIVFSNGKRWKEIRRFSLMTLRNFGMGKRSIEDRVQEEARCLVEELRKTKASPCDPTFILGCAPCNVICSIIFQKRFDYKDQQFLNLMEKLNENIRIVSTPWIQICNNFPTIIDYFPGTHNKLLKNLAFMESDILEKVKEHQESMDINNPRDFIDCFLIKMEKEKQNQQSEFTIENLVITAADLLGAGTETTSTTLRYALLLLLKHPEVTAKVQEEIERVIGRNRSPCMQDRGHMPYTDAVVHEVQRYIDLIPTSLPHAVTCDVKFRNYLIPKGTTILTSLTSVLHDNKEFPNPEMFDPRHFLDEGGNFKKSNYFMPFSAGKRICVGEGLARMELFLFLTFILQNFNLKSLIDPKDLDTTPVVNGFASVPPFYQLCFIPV
Assay: Cytochrome panel assay with activity outcomes
Conditions: recombinant CYP, pro-luciferin dealkylation, luminescence, p450-cyp2c19; series mostly up to 57.1 µM
% is set by controls: 0 for no effect and ±100 for the full control effect.

| SMILES | AC50 | activity, negative = inhibition |
| --- | --- | --- |
| COC(=O)c1ccc(-n2cncn2)c(F)c1 | 7.08 µM (active) |  |
| O=[N+]([O-])c1ccc2ncccc2c1CCc1c([N+](=O)[O-])ccc2ncccc12 |  | 39.5% [at 11.4 µM] (inactive) |
| C/C(=N\NC(=O)COc1ccc([N+](=O)[O-])cc1)C(C)(C)C | inactive |  |
| Cc1ccc2ncc([N+](=O)[O-])n2c1 | inactive |  |
| O=C(O)CCNc1ccccc1C(=O)O |  | 16.3% [at 11.4 µM] (inactive) |
| CCOC(=O)Cn1c(CN(Cc2ccccc2)Cc2ccccc2)nc2c1c(=O)[nH]c(=O)n2C | 15.8 µM (active) |  |
| COC(=O)c1cccc(NC(=O)CCCOc2ccccc2)c1 | 2.24 µM (active) |  |
| O=C(O)[C@@H](O)Cc1ccccn1 |  | 14.4% [at 11.4 µM] (inactive) |
| O=C(Cn1cnc2ccccc2c1=O)NCCC(=O)Nc1ccc2c(c1)OCCO2 | inactive |  |
| Cc1ccc(Nc2ccc(-n3ccnc3)nn2)cc1C | 0.0501 µM (active) |  |
| Cc1ccc(CNC(=O)CN2C(=O)COc3ccc(C)cc32)cc1 | 2.82 µM (active) |  |
| CC(C)(C)NC[C@H](O)COc1cccc2c1CCCC2=O | inactive |  |
| O=C(CSc1ccc(C(F)(F)F)cc1[N+](=O)[O-])Nc1ccccc1 | 0.891 µM (active) |  |
| O=C(NC(=S)Nc1nc(-c2ccc(Br)cc2)cs1)c1cccnc1 | 10 µM (active) |  |
| CC1Cc2ccccc2N1C(=O)CN1C(=O)COc2ccccc21 (stereo unspecified) | 3.16 µM (active) |  |
| CC[C@H](NC(C)C)[C@H](O)c1ccc(O)c(O)c1 | inactive |  |
| Cc1ccc(-n2cnc(=O)c3cccnc32)cc1 | inactive |  |
| COc1ccccc1-c1cc(-n2ccnc2)ncn1 | 2 µM (active) |  |
| CN(C)c1ccc(-c2ccc3ncnc(NC4CC4)c3c2)cc1 | inactive |  |
| CN(C)c1ccnc(-c2ccccc2C(F)(F)F)n1 | inactive |  |
| CCC/C=C(\CCC)C(NS(=O)(=O)c1ccccc1)c1ccc(C(F)(F)F)cc1 (stereo unspecified) | 7.94 µM (active) |  |

| SMILES | AC50 | activity, negative = inhibition |
| --- | --- | --- |
| CCCC1(C(=O)OC)C=C2C(=C(C(C)C)C(=O)C2C)CN1 (stereo unspecified) | inactive |  |
| COC(=O)c1c(NC(=O)CC2Nc3ccccc3NC2=O)sc(C)c1C (stereo unspecified) | 11.2 µM (active) |  |
| Cc1cc(C)c(S(=O)(=O)Nc2ccccc2C(F)(F)F)c(C)c1 | 0.1 µM (active) |  |
| Cc1cc(C)c(Cn2cnc(-c3ccc([N+](=O)[O-])cc3)c2)c(C)c1 | 3.16 µM (active) |  |
| CC(=O)NC1(c2ccc(F)cc2)CCN(C(=O)Nc2ccc(F)cc2F)CC1 | 7.08 µM (active) |  |
| c1ccc2c(c1)ncn2-c1ncnc2sc3c(c12)CCCC3 | 8.91 µM (active) |  |
| Cc1cnc(CNc2nc(-c3cccnc3)nc3ccccc23)cn1 | inactive |  |
| COc1ccc(Oc2ncc3nc(-c4cccs4)c(=O)n(-c4ccccc4)c3n2)cc1 | inactive |  |
| O=C(c1ccc(Cl)cc1)N1CCCC(c2ccccc2)=N1 | 4.47 µM (active) |  |
| Cc1nn(C)cc1C(C(=O)NC1CCCCC1)N(C(=O)Cc1cccs1)c1ccc(C(C)C)cc1 (stereo unspecified) | 7.94 µM (active) |  |
| CSc1nc2cc(S(=O)(=O)N3CCCCC3)ccc2s1 | 1.26 µM (active) |  |
| COc1ccc(-c2nc3cnc(N(C)C)nc3n(Cc3cccs3)c2=O)cc1 | inactive |  |
| O=C(Nc1ccccc1)c1cc(-n2cnnc2)ccc1Cl | inactive |  |
| C=C[C@@]1(C)CC(=O)[C@@]2(O)[C@@]3(C)[C@@H](O)CCC(C)(C)[C@@H]3[C@H](OC(=O)CCN(C)C)[C@H](OC(C)=O)[C@@]2(C)O1 | 0.251 µM (active) |  |
| COc1cc(CNC(=O)CCCC/C=C\C(C)C)ccc1O | 7.94 µM (active) |  |
| COc1ccccc1CNc1ncncc1-c1cccc(C#N)c1 | 3.16 µM (active) |  |
| CCOc1ccc(NC(=O)N2CCC(c3ccc(C)cc3)C2)cc1 (stereo unspecified) | inactive |  |
| COc1ccc(NC(=O)c2cc(S(=O)(=O)N3CCS(=O)(=O)CC3)ccc2Cl)cc1 | inactive |  |
| O=C(Nc1c[nH]c(=O)[nH]c1=O)Oc1ccccc1 |  | -12.9% [at 11.4 µM] (inactive) |
| CCc1cc2c(=O)c(-c3cnn(-c4ccccc4)c3)coc2c(CN2CCOCC2)c1O | 20 µM (active) |  |
| COCCn1c(=O)c(-c2cn(C)c3ccccc23)nc2cnc(N3CCNCC3)nc21 | inactive |  |

| SMILES | AC50 | activity, negative = inhibition |
| --- | --- | --- |
| C#CCn1c(S(=O)(=O)Cc2ccc(OC)cc2)nc(-c2ccccc2)c1-c1ccccc1 | 2.24 µM (active) |  |
| COc1ccc2nc3oc(C(=O)NCc4cccs4)cc3cc2c1 | inactive |  |
| COc1cccc(C(=O)N(C)c2nnc(-c3ccncc3)s2)c1 | 0.0501 µM (active) |  |
| S=C1SCN(CCN2CCOCC2)CN1Cc1ccccc1 | 10 µM (active) |  |
| Cc1cccc(-c2nsc(SCC(=O)Nc3nccs3)n2)c1 | 1.78 µM (active) |  |
| COc1ccccc1N1CCN(CCCCN2C(=O)c3ccccc3C2=O)CC1 | inactive |  |
| CCCCOc1ccc(C(=O)CCN2CCCCC2)cc1 |  | -38.9% [at 25.6 µM] (inactive) |
| Clc1ccc(SCc2cc(-c3ccccc3)no2)cc1 | 1.12 µM (active) |  |
| COc1ccc(C(=O)N2CCC3(CCN(Cc4cc(C(F)(F)F)cc(C(F)(F)F)c4)CC3)CC2)cc1 | inactive |  |
| COc1cccc(-c2ccc3ncnc(NCc4cccnc4)c3c2)c1 | 0.0126 µM (active) |  |
| O=C1OC2CC3CC1CC(O)(C3)C2 (stereo unspecified) | inactive |  |
| COc1ccccc1N1CCN(C[C@@H]2CN3C(=O)N(C)c4ccccc4C3=N2)CC1 | inactive |  |
| C#CCCCO/N=C1/C[C@@H](O)[C@@H](O)[C@@H]2[C@@H]3C(=O)N(C[C@@H]4CCCO4)C(=O)[C@H]3CC[C@@H]12 |  | 1.94% [at 11.4 µM] (inactive) |
| Cc1nc2cnc(N3CCN(C)CC3)nc2n(Cc2ccc(F)cc2)c1=O | inactive |  |
| COc1ccc(COC(=O)N/N=C2/C[C@@H](O)[C@@H](O)[C@@H]3[C@@H]4C(=O)N([C@@H](C)c5ccccc5)C(=O)[C@H]4CC[C@H]23)cc1 |  | 1.27% [at 11.4 µM] (inactive) |
| Cn1c(=O)oc2cc(S(=O)(=O)NCCC(=O)N3CC=C(c4ccccc4)CC3)ccc21 | 6.31 µM (active) |  |
| CCc1ccc(N(C(=O)c2csnn2)C(C(=O)NCc2ccccc2)c2ccco2)cc1 (stereo unspecified) | 3.16 µM (active) |  |
| O=C(O)COC(=O)Cc1ccccc1Nc1c(Cl)cccc1Cl | inactive |  |
| CC(=O)NCCc1ccc(O)c(O)c1 | inactive |  |
